Bioassay records: PubChem, several laboratories
This is a sample that favours compounds with a hit; in the whole collection about 3.4% have one here.
HSP90 refold inh – HSP90 refolding inhibition in rabbit reticulocyte lysate; luciferase refolding luminescence, 3 h; inhibition, % at 5.6 µM; hit rate 0.91% among 290,000; AID 1789;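 active means inhibition above the screen-wide mean plus 3 SD, computed separately per campaign, cut at about 16% in these data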;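 further: 0% = DMSO wells and 100% = 60 µM geldanamycin wells; inhibitors lower the luminescence because luciferase stays unfolded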
HSF1 inh – HSF1 inhibition. AID 2098. NIH3T3-HGL HSE-luciferase, MG132-induced, luminescence 8 h; active compounds read low. hit rate 0.77% among 300,000. activity change, negative = inhibition, % at 7.5 µM (by protocol);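 active means more than half of replicate wells show activity change below -50%, luminescence cut by over half; inconclusive means some wells, but at most half, below -50%; inactive means no replicate well below -50%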;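 further: luciferase reports HSF-1 transcriptional activity via heat shock element; 0% = median of DMSO wells and -100% = zero luminescence signal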
GAA850 FXN act – increases GAA850 frataxin promoter reporter activity. HEK293 lucGAA850 FXN promoter luciferase reporter, 24 h; percent of 10 µM SAHA response. activation, % at 6 µM. hit rate 0.56% among 360,000. AID 540364;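 active means activation above the average of all compounds screened plus 3 SD, cutoff fixed separately per campaign, cut at about 7.5% in these data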;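 further: 0% = DMSO wells and 100% = 10 µM SAHA wells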
AI-2 QS mod – modulators of Vibrio harveyi AI-2 quorum sensing system. Vibrio harveyi JMH597 AI-2 luminescence/OD600 ratio, 9 h; active compounds read low; strain lacks LuxN and CqsS sensors; 0 = neutral-control median. activity change, % at 7.5 µM. hit rate 0.4% among 300,000. AID 2094; in the data active means activity change below about -75%, passing the limit was not always enough; inconclusive means no clear call, values can overlap the other calls;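 further: luminescence divided by OD600 gain over 9 h not by final OD600 alone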
PG9 Ab binder – small molecules binding HIV-1 gp120 antibody PG9; TR-FRET gp120-PG9 antibody binding; inhibition, % at 6.7 µM; hit rate 0.43% among 360,000; in the data active means inhibition above about 8.5%
SMARCA2 act – SMARCA2 function activation, primary screen; MG213 cells, MMTV-luciferase reporter, dexamethasone, overnight; activation, % at 9.1 µM; hit rate 1% among 370,000; in the data active means activation above about 7.8%;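 further: 0% = vehicle wells and 100% = reference activator wells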
Starred values were filed as active, the others as inactive; ? = inconclusive; . = not tested or not shown.

SMILES	HSP90 refold inh	HSF1 inh	GAA850 FXN act	AI-2 QS mod	PG9 Ab binder	SMARCA2 act
COC(=O)C1=C(C)N(C)C(=NCc2ccc(OC)cc2)NC1c1cccc(Cl)c1 (stereo unspecified)	.	.	.	.	-1	-2
CCOc1ccc(CCNC(=O)C2CC(=O)N(CCc3ccccc3)C2)cc1OCC (stereo unspecified)	5	-1	-3	3	-1	-1
CN1CCN(c2ccc(-c3cccc(NC(=O)COc4ccc(Cl)cc4Cl)c3)nn2)CC1	.	-54*	2	4	2	7
Cc1nc(NC(=S)NC(=O)COc2ccccc2Cl)ccc1Br	0	4	1	17	0	-2
CC(C)(C)C(CN1CCCC1)OC(=O)c1ccccc1 (stereo unspecified)	-2	-80*	1	19	-1	-1
O=C(COc1ccccc1C(=O)O)Nc1ccc(SC(F)F)cc1	4	-86*	0	19	-1	2
C[C@H]1COc2cc(Br)ccc2S(=O)(=O)N1Cc1cn(Cc2ccco2)nn1	.	.	.	.	.	3
CN(C)c1cccc2c(S(=O)(=O)NCC3CCN(C(=O)C(=O)c4cccs4)CC3)cccc12	.	.	.	.	0	-6
CCOC(=O)C1=C(C)N(CCC(=O)O)C(=O)NC1c1ccccc1Cl (stereo unspecified)	.	-77*	1	7	-1	1
CCCCOc1ccc(NC(=O)Cn2c(=O)ccc3c(C)cc(C)nc32)cc1	1	0	1	9	9.0*	-2
C/C(=N\NC(=O)c1ccccc1C)c1cccc([N+](=O)[O-])c1	0	-17	4	18	1	-1
COc1ccc(NC(=O)C2Cc3ccccc3C(=O)O2)cc1 (stereo unspecified)	.	-71*	1	13	-2	2
O=C(NCC12CC3CC(CC(C3)C1)C2)c1cc2n(n1)C(C(F)(F)F)CC(c1ccco1)N2 (stereo unspecified)	30*	4	1	25	0	-1
O=C(NC(C(=O)N/N=C/c1ccccn1)c1n[nH]c(=O)c2ccccc12)c1ccccc1 (stereo unspecified)	3	3	4	-3	-2	7.9*
c1ccc(COCCc2cn(Cc3ccccc3)c3ccccc23)cc1	.	.	.	.	0	-1
COc1ccc(-c2noc(C3CCCN(C(=O)c4ccc(C)cc4)C3)n2)cc1 (stereo unspecified)	1	4	2	19	0	4
O=C(O)c1cc(S(=O)(=O)N(Cc2ccccc2)c2ccccc2Cl)ccc1Cl	0	-52*	-1	5	0	-1
CCn1c2ccccc2c2nnc(SCC(=O)NC(CC(C)C)C(=O)OC)nc21 (stereo unspecified)	6	1	-1	32	-2	7.8*
Oc1c(CN2CCN(c3ccccn3)CC2)cc(Cl)c2cccnc12	1	-6	10*	?	.	.
COc1cc2c(C#CCCO)c(-c3ccc(C#N)cc3)oc(=O)c2cc1OC	.	.	0	.	2	2
COc1ccc(C(=O)NC(=S)NCCO)cc1Br	-3	-68*	0	9	-3	-1
CC(C)=CCC[C@H](C)C[C@@H]1Cc2[nH]c(=S)[nH]c(=O)c2[C@@H](c2ccc(F)cc2)O1	.	.	.	.	0	3
O=[N+]([O-])c1ccc(-c2cnc3ccccc3n2)cc1	0	21	2	31	-1	1
CCOC(=O)N=Nc1c2ccccc2c2nc3no[nH]c3nc12	6	-95*	-10	16	-5	-10
Cc1cccc(N2C(=O)C3CCCN3C2=S)c1 (stereo unspecified)	-4	3	2	32	0	-1
CC(=O)c1ccc(NC(=O)C(C)n2nc(-c3ccccc3)c3cc(Cl)ccc32)cc1 (stereo unspecified)	2	-67*	3	-5	-2	1
CCN(CC)S(=O)(=O)c1ccc2c(c1)c(=O)c(C(=O)NCc1ccco1)cn2C	-1	-90*	0	14	-1	-2
Cc1ccc(S(=O)(=O)n2ccc(=O)[nH]2)cc1	7	-68*	0	19	1	0
COc1ccc2c(c1)oc(=O)c1ccccc12	2	7	4	28	1	3
